Test [1] is described as follows: inhibitors of TNFa-induced NFkB p65 translocation, primary screen, imaging, HUVEC, MLSMR starter and 10KST1 sets (AID 438).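 For inhibition: signal is the nuclear over cytoplasmic p65 intensity ratio per well.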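 Note: compound added about 3h40 before a 20 min TNFalpha stimulation.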 The conditions noted are these: HUVEC TNFa-induced p65 nuclear translocation; cell count: measured here: nuclei count (cytotoxicity indicator), at 2.08 µM; inhibition: at 2 µM, stronger effect = higher value, 0% TNFa-plus-vehicle, 100% no-TNFa wells.
Test [2] in a line: inhibitors of mutant huntingtin aggregation, primary screen, imaging, exon1htt(103Q)mCFP cells, high-content imaging (AID 483;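 active = visual image review flags a hit and inhibition of aggregation exceeds 20%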;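 note: compound exposure lasted 3 days before fixation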;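 for nuclei count: percent of the per-plate median nuclei count of sample wells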). The note with it: exon1htt(103Q)mCFP cell line, aggregate imaging, at 2 µM; inhibition of aggregation: stronger effect = higher value; nuclei count: measured here: cell count, toxicity.
In test [3] the target is Voltage-gated potassium channel subunit beta-2 (Rattus norvegicus) (UniProt P62483). Put plainly: KvBeta enzyme negative modulators, primary screen, biochemical, NADPH fluorescence (AID 622;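 active = fluorescence slope higher than the sample average by over 3 SD, cut at about -0.22 in these data, passing the limit was not always enough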;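 note: slope of raw intensity against log time taken from 70 to 1610 s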). The conditions noted are these: recombinant KvBeta, 4-cyanobenzaldehyde reduction, at 10 µM, stronger effect = higher value.
For test [4] the target is unchanged. Put plainly: KvBeta positive modulators, primary screen, biochemical, NADPH fluorescence (AID 623;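 active = NADPH fluorescence slope more negative than the mean of all samples by about 3 SD, 99.7% confidence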;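 note: fluorescence intensity change per second fitted from 20 to 320 s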). The note with it: Recombinant KvBeta, NADPH fluorescence decrease slope, 10 min; at 10 µM; stronger effect = lower value.
The target in test [5] is Alpha-2C adrenergic receptor (Homo sapiens) (UniProt P18825). Put plainly: modulators of alpha2C/GIRK thallium flux, primary screen, cell-based, HEK293 alpha2C/GIRK1/2 (AID 624;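 active = fluorescence slope after compound addition differing from the mean of all screened samples at 99.7% confidence, in either direction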;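 note: slope of fluorescence ratio to pre-addition baseline per second over 15 to 24 s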). The note with it: thallium flux BTC fluorescence, at 10 µM, actives lie on both sides.
Test [6] is described as follows: inhibitors of Sendai virus-induced IRF3 signaling, primary screen, TLR/RLR signaling modifier project, cell-based, Sendai virus stimulus, luciferase, 10K MLSCN set (AID 602276;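 active = inhibition at or above 50% at 10 µM; inactive = inhibition below 50%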;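 note: firefly luciferase from ISG56 promoter only with Renilla not read in this screen; 0% = Sendai virus plus DMSO and 100% = medium plus DMSO without virus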). The note with it: HEK293 RL24 IRF3 luciferase reporter, at 10 µM, stronger effect = higher value. On the technique in general: In a reporter assay the amount or activity of a reporter protein is the signal.

Test [7] can be described thus: inhibitors of poly I:C-induced TLR3 signaling, primary screen, cell-based, poly I:C stimulus, luciferase, 10K MLSCN set (AID 602277;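 active = inhibition of the reporter signal at or above 50%; inactive = inhibition below 50%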). The conditions noted are these: HEK293-TLR3 RL24 IRF3 luciferase reporter, at 10 µM, stronger effect = higher value.
Test [8] can be described thus: inhibitors of E-selectin induction by TNFa, primary screen, imaging, HUVEC, immunofluorescence, MLSMR starter and 10KST1 sets (AID 487;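 active = visually confirmed hit in the image check and inhibition above 20%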;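 for inhibition: signal is fraction of cell area covered by stained E-selectin grains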;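 for nuclei count: 100% = median nuclei count of all wells on the same plate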). The note with it: HUVEC TNFalpha-induced E-selectin immunofluorescence imaging, at 2 µM; inhibition: stronger effect = higher value; nuclei count: measured here: cell number, toxicity.
For test [9], the target named is Muscarinic acetylcholine receptor M4 (Homo sapiens) (UniProt P08173). Put plainly: compounds altering M4/GIRK thallium flux, either direction, primary screen, M4 allosteric agonist project, cell-based, HEK293 M4/GIRK, BTC-AM (AID 625;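 active = fluorescence slope after compound addition differing from the mean of all tested samples at 99.7% confidence, mostly higher but some lower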;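 note: thallium influx through GIRK channels coupled to M4 in HEK293 cells with BTC-AM dye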). The note with it: at 10 µM, actives lie on both sides.
Test [10] is described as follows: DUSP6 inhibitors restoring Erk phosphorylation by chemical complementation, primary imaging in DUSP6-transfected HeLa (AID 609;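 active = compounds giving at least 50% inhibition in the cell-based MKP-3 phosphatase rescue imaging test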;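 for inhibition: phospho-Erk level distribution per well compared with pooled transfected vehicle control wells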). The conditions noted are these: HeLa MKP-3 transfected, phospho-Erk imaging KS statistic, at 10 µM, cells stimulated with TPA for 15 min.
Test [11] concerns the target Dual specificity protein phosphatase 6 (Homo sapiens) (UniProt Q16828). Described as above. The note with it: HeLa MKP-3 transfected, phospho-Erk imaging KS statistic; at 10 µM; stronger effect = higher value; cells stimulated with TPA for 15 min.
Setting [12] is: measured here: cell density z-score.
[13] abbreviates: measured here: nuclear c-Myc green intensity z-score.
The mark [14] stands for this setting: measured here: nuclear pErk red intensity z-score, stronger effect = higher value.

Activity calls are given as the source filed them.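 Rule for the calls, unless noted: active = inhibition above 20% together with a positive visual image hit; inconclusive = visual image hit but inhibition not above 20%; inactive = no visual image hit.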

The inhibition is the drop in the measured response relative to a control, in per cent.

Chain of Alpha-2C adrenergic receptor (Homo sapiens) (P18825 whole entry, looked up): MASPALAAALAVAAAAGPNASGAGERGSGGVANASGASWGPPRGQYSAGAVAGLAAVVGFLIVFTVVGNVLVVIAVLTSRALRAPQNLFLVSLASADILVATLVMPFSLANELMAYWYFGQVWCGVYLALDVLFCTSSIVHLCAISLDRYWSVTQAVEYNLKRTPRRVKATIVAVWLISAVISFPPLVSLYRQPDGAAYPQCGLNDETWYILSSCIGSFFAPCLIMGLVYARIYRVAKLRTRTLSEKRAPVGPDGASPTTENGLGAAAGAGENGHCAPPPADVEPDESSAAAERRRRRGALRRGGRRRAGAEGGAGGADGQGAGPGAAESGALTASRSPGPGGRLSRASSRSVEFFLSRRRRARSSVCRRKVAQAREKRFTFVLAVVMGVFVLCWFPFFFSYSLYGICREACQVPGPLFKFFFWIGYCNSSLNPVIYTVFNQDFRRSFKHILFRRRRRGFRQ
Chain of Muscarinic acetylcholine receptor M4 (Homo sapiens) (P08173 whole entry, looked up): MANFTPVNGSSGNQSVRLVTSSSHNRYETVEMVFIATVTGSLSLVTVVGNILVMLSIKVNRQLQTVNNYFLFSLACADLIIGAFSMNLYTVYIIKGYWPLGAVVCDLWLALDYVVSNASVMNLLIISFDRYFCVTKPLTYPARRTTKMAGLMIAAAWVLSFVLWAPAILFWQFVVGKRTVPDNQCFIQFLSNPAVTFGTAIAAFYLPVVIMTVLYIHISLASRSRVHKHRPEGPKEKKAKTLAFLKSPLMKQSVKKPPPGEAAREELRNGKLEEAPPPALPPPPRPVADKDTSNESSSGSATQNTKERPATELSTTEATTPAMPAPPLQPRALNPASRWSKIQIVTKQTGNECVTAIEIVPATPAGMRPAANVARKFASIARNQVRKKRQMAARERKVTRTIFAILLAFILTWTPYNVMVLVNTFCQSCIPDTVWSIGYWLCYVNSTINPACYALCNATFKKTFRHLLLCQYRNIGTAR
Chain of Voltage-gated potassium channel subunit beta-2 (Rattus norvegicus) (P62483 whole entry, looked up): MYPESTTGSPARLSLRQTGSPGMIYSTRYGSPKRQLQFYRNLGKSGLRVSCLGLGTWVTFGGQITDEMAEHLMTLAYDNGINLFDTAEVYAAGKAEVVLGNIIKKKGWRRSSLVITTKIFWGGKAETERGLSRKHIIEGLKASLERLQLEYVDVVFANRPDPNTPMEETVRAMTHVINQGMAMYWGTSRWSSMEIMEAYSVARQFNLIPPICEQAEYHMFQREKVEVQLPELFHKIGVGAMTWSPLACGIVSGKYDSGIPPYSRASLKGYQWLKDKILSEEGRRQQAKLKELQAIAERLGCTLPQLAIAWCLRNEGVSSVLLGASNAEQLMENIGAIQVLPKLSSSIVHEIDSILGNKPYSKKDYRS
Chain of Dual specificity protein phosphatase 6 (Homo sapiens) (Q16828 whole entry, looked up): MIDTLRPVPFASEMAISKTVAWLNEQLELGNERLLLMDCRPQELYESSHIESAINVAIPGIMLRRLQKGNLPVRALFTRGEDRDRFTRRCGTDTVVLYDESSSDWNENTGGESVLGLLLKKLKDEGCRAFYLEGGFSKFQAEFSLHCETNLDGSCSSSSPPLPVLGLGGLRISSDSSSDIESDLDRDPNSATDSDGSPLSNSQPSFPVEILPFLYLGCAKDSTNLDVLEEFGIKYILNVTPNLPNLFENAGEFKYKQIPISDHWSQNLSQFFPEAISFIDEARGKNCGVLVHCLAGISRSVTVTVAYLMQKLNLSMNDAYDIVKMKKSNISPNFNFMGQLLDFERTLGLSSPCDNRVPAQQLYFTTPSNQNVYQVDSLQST

On to `CCOCCCNC(=O)CCNS(=O)(=O)c1ccc(C)cc1`, for which, in test [1], the cell count was 547 and the inhibition is -15% (inactive). Besides, in [2], the inhibition of aggregation is -10.7% (inactive) and the nuclei count was found to be 90.3%. Also, the fluorescence slope in test [3] is -0.411 (inactive). Also, the NADPH fluorescence slope in test [4] is -3.1e-05 (inactive). Also, the slope in test [5] was 0.00305 (inactive). Further, in test [6], the inhibition is -17.9% (inactive). The inhibition in test [7] was 22.8% (inactive).

On to `COCc1cc(C)c2c(N)c(C#N)sc2n1`, for which the cell count in test [1] came out at 549. The inhibition was 2.2% (inactive) in test [1], 22.2% (inactive) in test [8], -19.7% (inactive) in [6] and -33.5% (inactive) in test [7]. In [2], the inhibition of aggregation was -26% (inactive). Besides, the nuclei count in test [2] turned out to be 60.8%; in test [8], 108%. Moreover, the results for the fluorescence slope in test [3] and in test [9] were -0.324 (inactive) and 0.00504 (inactive), respectively. Further, in test [4], the NADPH fluorescence slope is 2.3e-06 (inactive).

Turning to `O=C(CNC(=O)c1cccs1)NCCN1CCN(c2ccccc2F)CC1`, in [1], the cell count amounted to 585. In addition, the inhibition is -8.2% (inactive) in [1], -19.1% (inactive) in [8], 19.5% (inactive) in test [6] and 17.5% (inactive) in test [7]. In addition, the inhibition of aggregation in test [2] was -28.3% (inactive). Also, the nuclei count in test [2] came out at 99.6%; in test [8], 106%. Moreover, the fluorescence slope in [3] was -0.451 (inactive); in [9], 0.00484 (inactive). Moreover, the NADPH fluorescence slope in test [4] was -3.9e-05 (inactive).

`COc1cccc(-c2cc(C(=O)Nc3cc(OC)c(OC)c(OC)c3)no2)c1`: in [1], the cell count is 461 and the inhibition is -4.5% (inactive). In test [2], the inhibition of aggregation is 1.1% (inactive) and the nuclei count amounted to 55.1%. Besides, in test [8], the inhibition was -12.3% (inactive) and the nuclei count turned out to be 97.2%. In addition, the fluorescence slope in test [3] is -0.511 (inactive). Moreover, in test [4], the NADPH fluorescence slope is -4.5e-05 (inactive). In addition, the slope in test [5] was 0.00712 (inactive). Moreover, the inhibition in [7] is -2.13% (inactive).

As to `COc1ccc(OCc2nc(N)nc(Nc3cccc(C)c3C)n2)cc1`, in test [1], the cell count came to 369 and the inhibition was 3.3% (inactive). In [2], the inhibition of aggregation was -10.8% (inactive) and the nuclei count was found to be 102%. Also, the fluorescence slope in test [3] was -0.446 (inactive). For the same compound, in test [4], the NADPH fluorescence slope was -1e-06 (inactive). In [5], the slope is 0.00333 (inactive). In addition, in test [6], the inhibition was 4.49% (inactive). The inhibition in [7] is 29% (inactive).

Turning to `COc1ccc(N2CCN(c3oc(COc4ccccc4)nc3C#N)CC2)cc1`, in [1], the cell count was found to be 449. The inhibition is 9.4% (inactive) in test [1], 10.1% (inactive) in [6] and 3.38% (inactive) in test [7]. The inhibition of aggregation in test [2] is -7.4% (inactive). Besides, the nuclei count was 102% in test [2] and 155% in [8]. Besides, the figures for the fluorescence slope in test [3] and in test [9] were -0.602 (inactive) and 0.00622 (inactive), respectively. Moreover, the NADPH fluorescence slope in [4] was -9.8e-06 (inactive).

Regarding `COC(=O)c1c(C(=O)OC)n(CCCN)c2ccc(C)cc12`, in [1], the cell count amounted to 434. The inhibition was 10.9% (inactive) in test [1], 20.6% (inactive) in test [6] and 34% (inactive) in test [7]. Moreover, in test [2], the inhibition of aggregation is 1.8% (inactive). In addition, the nuclei count in [2] is 100%; in test [8], 152%. Also, the results for the fluorescence slope in test [3] and in test [9] were -0.495 (inactive) and 0.00606 (inactive), respectively. Moreover, in [4], the NADPH fluorescence slope is -7.5e-06 (inactive).

In the case of `N#CC1=C(N)Oc2n[nH]c(-c3ccncc3)c2C1c1ccsc1` (stereo not given), the cell count in test [1] is 387. Moreover, the inhibition in test [1] was -1.5% (inactive); in test [8], 35.9% (inactive); in test [6], -2.51% (inactive); in test [7], -6.52% (inactive). The inhibition of aggregation in [2] is -10.3% (inactive). The values for the nuclei count in test [2] and in [8] were 109% and 98.6%, respectively. In addition, the fluorescence slope in test [3] was -0.546 (inactive); in [9] it was 0.00579 (inactive). Further, the NADPH fluorescence slope in test [4] was 1.9e-05 (inactive).

`Cc1ccc(NC2c3ncccc3C(=O)N2C2CCCCC2)cc1C` (stereo not given): the cell count in test [1] is 465. Further, the inhibition was 0.7% (inactive) in test [1], -28% (inactive) in test [8], 1.86% (inactive) in test [6] and 7.53% (inactive) in [7]. Also, the inhibition of aggregation in [2] is -11.9% (inactive). The nuclei count turned out to be 119% in test [2] and 102% in test [8]. The fluorescence slope is -0.276 (inactive) in test [3] and 0.00562 (inactive) in test [9]. For the same compound, the NADPH fluorescence slope in test [4] was -8.5e-06 (inactive).

As to `CCOC(=O)COc1ccc(S(=O)(=O)N2CCc3ccccc3C2)cc1`, the cell count in test [1] stood at 447. Besides, the inhibition is 3.3% (inactive) in [1], -5.1% (inactive) in test [8], 19.6% (inactive) in [6] and 23.3% (inactive) in test [7]. In test [2], the inhibition of aggregation is -59% (inactive). In addition, the figures for the nuclei count in test [2] and in test [8] were 58.4% and 96%, respectively. Further, the fluorescence slope is -0.555 (inactive) in [3] and 0.00522 (inactive) in test [9]. Moreover, in [4], the NADPH fluorescence slope was -4.9e-05 (inactive).

`Cc1cnc(C(=O)NCCc2ccc(S(=O)(=O)NC(=O)NC3CCCCC3)cc2)cn1`: in test [1], the cell count was 609. Moreover, the inhibition in [1] is 0.1% (inactive); in [8], -102% (inactive); in test [11], 12.4% (inactive); in test [6], 12.9% (inactive); in [7], 21.2% (inactive). In addition, in test [8], the nuclei count worked out at 134%. Also, the z-score is -0.283 in test [10] (setting [12]), 0.557 in test [10] (setting [13]) and -0.42 in [10] (setting [14]). For the same compound, the fluorescence slope in [3] was -0.474 (inactive). In addition, the NADPH fluorescence slope in test [4] is 8e-06 (inactive). In test [5], the slope was 0.0053 (inactive).

In the case of `COc1ccc(S(=O)(=O)NCc2ccco2)cc1-c1nnc2c3ccccc3c(C)nn12`, the cell count in test [1] is 723. Besides, the inhibition was -2.2% (inactive) in test [1], -77.8% (inactive) in test [8], 12.3% (inactive) in test [6] and 11.8% (inactive) in test [7]. In addition, the inhibition of aggregation in test [2] was -27% (inactive). Moreover, the nuclei count is 101% in [2] and 106% in [8]. For the same compound, the fluorescence slope in test [3] was -0.444 (inactive); in test [9], 0.00549 (inactive). For the same compound, the NADPH fluorescence slope in test [4] was -2.6e-05 (inactive).

Regarding `O=C(O)CC(C(=O)OCCOc1ccccc1)N1CCOCC1` (stereo not given), in test [1], the cell count was determined as 504 and the inhibition is 6.4% (inactive). For the same compound, in test [8], the inhibition was -77.1% (inactive) and the nuclei count turned out to be 109%.

Turning to `COc1ccccc1Nc1nc(N)nc(CN2CCN(c3ccccc3F)CC2)n1`, in test [1], the cell count was determined as 561. For the same compound, the inhibition in test [1] was -12.1% (inactive); in test [8] it was 25.3% (inactive); in [6] it was -5.08% (inactive); in [7] it was -10.4% (inactive). Moreover, the inhibition of aggregation in [2] is -5.7% (inactive). The results for the nuclei count in test [2] and in test [8] were 97.3% and 97.6%, respectively. Moreover, the fluorescence slope in test [3] was -0.571 (inactive); in test [9], 0.00301 (inactive). Besides, the NADPH fluorescence slope in test [4] was -2.2e-05 (inactive).

Regarding `CC(C)[N+]1(C)[C@@H]2CC[C@H]1CC(OC(=O)C(CO)c1ccccc1)C2` (stereo not given in full), the cell count in test [1] was found to be 466. Also, the inhibition in test [1] is -3.8% (inactive); in test [8], -89.2% (inactive); in test [11], 25.7% (inactive); in test [6], -5.72% (inactive); in test [7] it was 28.4% (inactive). The same compound displayed a nuclei count in test [8] of 94.7%. For the same compound, the values for the z-score in test [10] (setting [12]), in test [10] (setting [13]) and in test [10] (setting [14]) were 1.04, -0.0729 and -1.49, respectively. Besides, the fluorescence slope in test [3] is -0.497 (inactive). Also, the NADPH fluorescence slope in [4] was -5.7e-05 (inactive). Besides, the slope in test [5] is 0.00449 (inactive).
